# Laboratory results reported in PubChem BioAssay (Tox21).
# “And” between values parts separate entries of the source, which are not always exact repeats. Equal entries are not always repeated. Results filed as inconclusive are left out. A call without a number means that no potency is given here. The source holds several records for some structures; these can differ, active in one and inactive in another. The source made the active and inactive calls. Unless noted, the call rests on the fitted dose curve; in most records, active means well fitted curve in the direction sought with a large enough effect in the repeat runs; inconclusive means weak or mixed curves; inactive means no such curve, though single readings can be large; an effect the other way counts as inactive or inconclusive.
# Columns and labels:
# [1] = qHTS assay to identify small molecule agonists of the sonic hedgehog signaling (Shh) pathway (AID 1259368; calls by dose curve;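 further: NIH/3T3-derived 3T3Gli1-Luc cells carrying a stable Gli1-driven firefly luciferase reporter; series mostly up to about 92 µM; nearly all actives have a fitted effect of over 15% in size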)
# Outline: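 NIH/3T3-derived 3T3Gli1-Luc cells with stably integrated Gli1-driven firefly luciferase, 2,000 cells/well, compounds added after 4 hr. Incubated 24 hr at 37C, 5% CO2; luminescence read after 30 min with luciferase reagent at room temperature.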
# [2] = qHTS assay to identify small molecule antagonists of the sonic hedgehog signaling (Shh) pathway (AID 1259369; calls by dose curve; further: nearly all actives have a fitted effect of over 45% in size; further: potency means the concentration at half of the fitted maximal effect)
# Outline: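 NIH/3T3-derived Gli1-Luc reporter cells plated 4 h, dosed with compound, then stimulated with conditioned medium for 24 h at 37 C. Firefly luciferase luminescence read after 30 min with detection reagent at room temperature.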
# [3] = qHTS assay to identify small molecule agonists of the androgen receptor (AR) signaling pathway in the presence of an antagonist - cell viability counter screen (AID 1259379); further: nearly all actives have a fitted effect of over 25% in size; further: potency means the concentration at half of the fitted maximal effect
# Outline: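 MDA-kb2 cells (MMTV-luciferase, AR/GR), 3,000/well, 5 h attachment, then 3.0 µM nilutamide (final) and compounds at 15 concentrations. Viability by CellTiter-Fluor fluorescence after 16 h at 37 °C, 0% CO2, in the reporter wells.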
# [4] = qHTS assay to identify small molecule agonists of the estrogen receptor beta (ER-beta) signaling pathway - cell viability counter screen (AID 1259380); further: nearly all actives have a fitted effect of over 30% in size; further: potency means the concentration at half of the fitted maximal effect
# Outline: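 ER-beta-UAS-bla HEK293T cells in medium with 2% charcoal-stripped FBS, pre-incubated 6 hr, then treated 16 hr at 37C. Cytotoxicity read in the same wells by CellTiter-Glo luminescence after 30 min at room temperature.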
# [5] = qHTS assay to identify small molecule antagonists of the estrogen receptor beta (ER-beta) signaling pathway - cell viability counter screen (AID 1259382);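 further: HEK293T cells carrying ER-beta-UAS-bla reporter stimulated with estradiol; series mostly up to about 92 µM; nearly all actives have a fitted effect of over 55% in size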
# Outline: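 ER-beta-UAS-bla HEK293T cells in 2% charcoal-stripped FBS medium, treated with compound plus 1 nM 17-beta-estradiol for 16 h at 37C. Viability read by CellTiter-Glo luminescence after 30 min at room temperature in the same wells.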
# [6] = target: Estrogen receptor (Homo sapiens) (UniProt P03372); experiment: qHTS assay to identify small molecule agonists of the estrogen receptor alpha (ER-alpha) signaling pathway in the presence of an antagonist (AID 1259383; calls by dose curve; further: top concentration of the series differs between compounds; nearly all actives have a fitted effect of over 15% in size)
# Chain of Estrogen receptor (Homo sapiens) (P03372 whole entry, looked up): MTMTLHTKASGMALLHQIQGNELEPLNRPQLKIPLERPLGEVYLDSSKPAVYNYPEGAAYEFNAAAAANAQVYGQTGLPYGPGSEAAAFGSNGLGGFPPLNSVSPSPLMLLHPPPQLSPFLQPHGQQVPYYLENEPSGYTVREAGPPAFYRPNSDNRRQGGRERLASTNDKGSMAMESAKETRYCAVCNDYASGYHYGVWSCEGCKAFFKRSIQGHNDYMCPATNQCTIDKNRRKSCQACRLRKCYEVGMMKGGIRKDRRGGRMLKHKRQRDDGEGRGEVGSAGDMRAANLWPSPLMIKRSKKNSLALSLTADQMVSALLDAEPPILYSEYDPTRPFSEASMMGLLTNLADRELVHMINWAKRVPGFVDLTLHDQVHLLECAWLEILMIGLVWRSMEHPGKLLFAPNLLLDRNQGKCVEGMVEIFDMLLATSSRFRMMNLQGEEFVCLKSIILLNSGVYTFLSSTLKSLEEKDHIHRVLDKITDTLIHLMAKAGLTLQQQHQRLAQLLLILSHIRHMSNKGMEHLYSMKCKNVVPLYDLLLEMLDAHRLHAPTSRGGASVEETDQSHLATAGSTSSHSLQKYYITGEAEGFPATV
# Outline: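 VM7Luc4E2 cells express endogenous full-length ER-alpha with an ERE-luciferase reporter and were hormone-deprived for 5 days. Compounds at 15 concentrations were added with 10.0nM ICI-182,780 for 22hr at 37C. Luminescence was read with ONE-Glo.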
# [7] = qHTS assay to identify small molecule agonists or antagonists of the thyroid stimulating hormone receptor (TSHR) signaling pathway - wild type cell line counter screen (AID 1259384; calls by dose curve)
# Outline: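 Wild-type Hek293 cells, 800/well, 18 h at 37C, then compound with Ro20-1724 for 30 min RT. cAMP by HTRF (cAMP-d2/anti-cAMP cryptate), 1 h RT, fluorescence read. 15 concentrations, triplicates.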
# [8] = target: Thyrotropin receptor (Homo sapiens) (UniProt P16473); experiment: qHTS assay to identify small molecule antagonists of the thyroid stimulating hormone receptor (TSHR) signaling pathway (AID 1259385; calls by dose curve; further: nearly all actives have a fitted effect of over 20% in size)
# Chain of Thyrotropin receptor (Homo sapiens) (P16473 whole entry, looked up): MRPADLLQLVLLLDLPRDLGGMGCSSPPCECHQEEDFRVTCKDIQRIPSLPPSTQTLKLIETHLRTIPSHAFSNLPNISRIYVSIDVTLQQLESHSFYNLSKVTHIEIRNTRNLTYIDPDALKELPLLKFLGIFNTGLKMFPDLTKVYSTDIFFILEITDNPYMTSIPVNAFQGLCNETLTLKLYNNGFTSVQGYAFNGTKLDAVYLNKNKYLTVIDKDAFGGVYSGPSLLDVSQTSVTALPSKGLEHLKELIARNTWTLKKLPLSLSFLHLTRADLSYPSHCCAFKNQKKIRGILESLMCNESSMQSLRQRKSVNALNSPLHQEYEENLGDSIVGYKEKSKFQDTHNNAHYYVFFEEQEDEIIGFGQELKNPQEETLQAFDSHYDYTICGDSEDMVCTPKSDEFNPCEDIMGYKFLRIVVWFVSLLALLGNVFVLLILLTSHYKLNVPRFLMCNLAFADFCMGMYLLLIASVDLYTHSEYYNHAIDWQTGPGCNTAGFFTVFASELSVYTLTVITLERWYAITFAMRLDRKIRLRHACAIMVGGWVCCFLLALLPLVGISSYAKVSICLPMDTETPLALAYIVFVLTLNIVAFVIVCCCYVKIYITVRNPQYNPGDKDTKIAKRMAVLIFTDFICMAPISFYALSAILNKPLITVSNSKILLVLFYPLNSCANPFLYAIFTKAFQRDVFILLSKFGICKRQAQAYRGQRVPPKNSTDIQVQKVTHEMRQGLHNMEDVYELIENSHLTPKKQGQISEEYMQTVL
# Outline: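 TSHR-HEK293 cells (800/well) plated 18 h, then compounds with Ro20-1724 and TSH at 1.5 ng/mL final, 30 min at room temperature. cAMP quantified by HTRF (cAMP-d2/anti-cAMP-cryptate, 1 h); 15 concentrations in triplicate.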
# [9] = qHTS assay to identify small molecule agonists of the estrogen receptor alpha (ER-alpha) signaling pathway in the presence of an antagonist - cell viability counter screen (AID 1259386);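 further: cells exposed to compounds for 22 h at 37 °C before the viability read; nearly all actives have a fitted effect of over 30% in size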; further: potency means the concentration at half of the fitted maximal effect
# Outline: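 Cell viability in VM7Luc4E2 cells (endogenous full-length ER-alpha) measured by CellTiter-Fluor fluorescence in the same wells as the luciferase screen. Cells pre-cultured 5 days in charcoal-stripped serum, then treated 22 h with compounds at 15 concentrations plus 10.0nM ICI-182,780.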
# [10] = target: Progesterone receptor (Homo sapiens) (UniProt P06401); experiment: qHTS assay to identify small molecule agonists of the progesterone receptor (PR) signaling pathway (AID 1346784; calls by dose curve; further: nearly all actives have a fitted effect of over 30% in size; further: potency means the concentration at half of the fitted maximal effect)
# Chain of Progesterone receptor (Homo sapiens) (P06401 whole entry, looked up): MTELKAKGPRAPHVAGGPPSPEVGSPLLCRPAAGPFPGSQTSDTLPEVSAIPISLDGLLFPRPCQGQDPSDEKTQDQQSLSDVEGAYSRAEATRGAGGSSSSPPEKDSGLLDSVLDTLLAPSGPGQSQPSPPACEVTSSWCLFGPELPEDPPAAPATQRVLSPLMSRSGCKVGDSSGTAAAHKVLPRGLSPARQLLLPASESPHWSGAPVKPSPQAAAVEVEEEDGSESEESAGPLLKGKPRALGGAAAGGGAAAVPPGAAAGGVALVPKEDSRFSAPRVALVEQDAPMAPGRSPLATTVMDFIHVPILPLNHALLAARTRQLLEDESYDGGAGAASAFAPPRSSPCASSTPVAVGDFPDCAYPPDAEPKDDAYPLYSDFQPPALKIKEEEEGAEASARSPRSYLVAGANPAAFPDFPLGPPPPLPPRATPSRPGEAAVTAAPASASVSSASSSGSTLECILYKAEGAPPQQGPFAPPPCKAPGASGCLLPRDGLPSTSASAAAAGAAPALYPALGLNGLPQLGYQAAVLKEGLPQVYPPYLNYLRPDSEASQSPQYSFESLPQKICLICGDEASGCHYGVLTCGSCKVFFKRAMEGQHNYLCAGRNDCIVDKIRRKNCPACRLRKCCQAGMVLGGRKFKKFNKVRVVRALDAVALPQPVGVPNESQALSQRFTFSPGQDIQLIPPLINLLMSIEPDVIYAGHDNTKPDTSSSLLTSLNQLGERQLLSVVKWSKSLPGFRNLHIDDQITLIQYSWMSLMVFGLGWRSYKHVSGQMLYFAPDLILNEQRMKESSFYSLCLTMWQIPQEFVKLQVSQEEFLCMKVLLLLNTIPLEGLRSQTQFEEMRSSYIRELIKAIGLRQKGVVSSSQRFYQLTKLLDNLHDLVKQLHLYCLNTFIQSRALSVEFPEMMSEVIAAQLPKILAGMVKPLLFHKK
# Outline: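 PR-UAS-bla HEK 293T cells (beta-lactamase reporter under UAS) in 2% charcoal-stripped FBS, dosed with 23 nL compound after 6 hr, incubated 16hr at 37C. LiveBLAzer B/G FRET substrate added, fluorescence read after 2 hours.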
# [11] = target: Progesterone receptor (Homo sapiens) (UniProt P06401); experiment: qHTS assay to identify small molecule antagonists of the progesterone receptor (PR) signaling pathway (AID 1346795; active means well fitted inhibition curve with a large enough effect in the signal ratio in the repeat runs, not every such curve was filed as active; the % refers to the signal ratio; further: potency means the concentration at half of the fitted maximal effect)
# Outline: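 PR-UAS-bla HEK293T cells with beta-lactamase reporter under UAS control, in 2% charcoal-stripped FBS, treated with compounds plus 1 nM promegestone (R5020, final) for 16 hr at 37C. Read-out: FRET beta-lactamase substrate fluorescence after 2 hr at room temperature.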
# [12] = qHTS assay to identify small molecule antagonists of the progesterone receptor (PR) signaling pathway - cell viability counter screen (AID 1346798); further: series mostly up to about 92 µM; nearly all actives have a fitted effect of over 50% in size
# Outline: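 PR-UAS-bla HEK293T cells, 3,000/well in 2% charcoal-stripped FBS medium, dosed with compounds plus R5020 agonist and incubated 16 h at 37C. Viability then measured in the same wells by CellTiter-Glo luminescence after 30 min at RT.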
# [13] = qHTS assay to identify small molecule agonists of the progesterone receptor (PR) signaling pathway - cell viability counter screen (AID 1346799; calls by dose curve; further: nearly all actives have a fitted effect of over 45% in size)
# Outline: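 Counter screen in the PR-UAS-bla HEK293T wells (2% charcoal-stripped FBS, 16 h compound exposure at 37 C) after the bla read. CellTiter-Glo added, 30 min at room temperature, luminescence read as cell viability.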
# [14] = qHTS assay to identify small molecule antagonists of the TGF-beta/Smad signaling pathway - cell viability counter screen (AID 1346824); further: nearly all actives have a fitted effect of over 50% in size
# Outline: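 SBE-bla HEK 293T cells, incubated overnight, then compound plus 0.25 ng/mL TGF-beta1 (stock added) for 5 hr at 37 C. Viability was read in the same wells by CellTiter-Glo luminescence after 30 min at room temperature.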
# [15] = qHTS assay to identify small molecule agonists of the TGF-beta/Smad signaling pathway - cell viability counter screen (AID 1346829); further: top concentration of the series differs between compounds; nearly all actives have a fitted effect of over 45% in size
# Outline: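 Luminescence from CellTiter-Glo, read after a 30 min room-temperature incubation, gives cell viability of SBE-bla HEK 293T cells treated 5 hr with compounds at 37 C.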
# [16] = qHTS assay to identify small molecule agonists of the TGF-beta/Smad signaling pathway (AID 1346859; active means well fitted activation curve with a large enough effect in the signal ratio in the repeat runs, not every such curve was filed as active; the % refers to the signal ratio; further: series mostly up to about 77 µM)
# Outline: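 SBE-bla HEK293T cells plated overnight, then compound exposure for 5 h at 37 C. Beta-lactamase reporter read with LiveBLAzer B/G FRET substrate after 2 h at room temperature, fluorescence at 405 nm excitation, 460/530 nm emission.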
# [17] = target: Thyrotropin-releasing hormone receptor (Homo sapiens) (UniProt P34981); experiment: qHTS assay to identify small molecule antagonists of the thyrotropin-releasing hormone receptor (TRHR) signaling pathway (AID 1346877; active means well fitted inhibition curve with a large enough effect in the repeat runs, not every such curve was filed as active; further: series mostly up to about 51 µM)
# Chain of Thyrotropin-releasing hormone receptor (Homo sapiens) (P34981 whole entry, looked up): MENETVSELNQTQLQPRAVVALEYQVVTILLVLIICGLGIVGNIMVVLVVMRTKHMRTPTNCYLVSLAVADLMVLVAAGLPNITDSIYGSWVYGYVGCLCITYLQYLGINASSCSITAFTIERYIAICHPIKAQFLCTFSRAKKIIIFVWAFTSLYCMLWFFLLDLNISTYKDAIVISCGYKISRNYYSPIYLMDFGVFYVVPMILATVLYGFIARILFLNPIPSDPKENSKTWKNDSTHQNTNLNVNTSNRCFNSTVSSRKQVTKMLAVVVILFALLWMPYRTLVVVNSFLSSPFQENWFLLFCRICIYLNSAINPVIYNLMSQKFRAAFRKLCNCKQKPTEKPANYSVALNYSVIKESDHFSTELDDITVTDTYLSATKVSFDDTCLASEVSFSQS
# Outline: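 TRHR-expressing HEK293 cells loaded with calcium dye for 2 h at 37 C; compounds pre-incubated 5 min at room temperature before TRH challenge at 1 nM final. Intracellular calcium fluorescence read kinetically for 3 min; 15 concentrations in triplicate.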
# [18] = target: Androgen receptor (Homo sapiens) (UniProt P10275); experiment: qHTS assay to identify small molecule agonists of the androgen receptor (AR) signaling pathway in the presence of an antagonist (AID 1259381; calls by dose curve; further: nearly all actives have a fitted effect of over 15% in size; further: potency means the concentration at half of the fitted maximal effect)
# Chain of Androgen receptor (Homo sapiens) (P10275 whole entry, looked up): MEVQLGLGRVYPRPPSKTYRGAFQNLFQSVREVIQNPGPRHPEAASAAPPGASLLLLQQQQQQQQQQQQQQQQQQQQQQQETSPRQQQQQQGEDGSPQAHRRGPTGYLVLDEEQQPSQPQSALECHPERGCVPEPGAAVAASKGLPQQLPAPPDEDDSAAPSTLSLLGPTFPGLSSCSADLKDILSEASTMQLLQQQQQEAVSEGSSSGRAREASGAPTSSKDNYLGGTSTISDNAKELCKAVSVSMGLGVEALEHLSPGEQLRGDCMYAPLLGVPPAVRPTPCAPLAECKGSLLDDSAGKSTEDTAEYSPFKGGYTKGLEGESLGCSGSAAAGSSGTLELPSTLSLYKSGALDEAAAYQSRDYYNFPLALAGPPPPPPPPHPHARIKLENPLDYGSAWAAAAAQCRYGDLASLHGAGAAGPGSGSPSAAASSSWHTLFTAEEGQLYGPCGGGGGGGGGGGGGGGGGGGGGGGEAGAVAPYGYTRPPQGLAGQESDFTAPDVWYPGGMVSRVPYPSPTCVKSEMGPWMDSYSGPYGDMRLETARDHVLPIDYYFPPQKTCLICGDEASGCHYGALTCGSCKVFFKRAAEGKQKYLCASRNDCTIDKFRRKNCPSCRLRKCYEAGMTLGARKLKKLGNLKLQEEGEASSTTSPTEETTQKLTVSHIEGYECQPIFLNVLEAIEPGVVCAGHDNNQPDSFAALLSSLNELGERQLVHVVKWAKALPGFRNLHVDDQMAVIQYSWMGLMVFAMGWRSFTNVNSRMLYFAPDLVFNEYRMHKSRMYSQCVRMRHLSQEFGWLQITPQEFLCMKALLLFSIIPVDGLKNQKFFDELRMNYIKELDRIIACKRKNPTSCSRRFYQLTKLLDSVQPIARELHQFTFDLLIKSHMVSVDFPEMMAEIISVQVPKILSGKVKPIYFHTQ
# Outline: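 MDA-kb2 cells carrying MMTV-luciferase (AR/GR responsive), 3,000 cells/well, co-treated with 3.0 uM nilutamide final. Compounds at 15 concentrations, 16 hr at 37C without CO2. Luciferase luminescence read after 30 min with ONE-Glo.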
# [19] = target: Estrogen receptor beta (Homo sapiens) (UniProt Q92731); experiment: qHTS assay to identify small molecule agonists of the estrogen receptor beta (ER-beta) signaling pathway (AID 1259377; active means well fitted activation curve with a large enough effect in the signal ratio in the repeat runs, not every such curve was filed as active; the % refers to the signal ratio)
# Chain of Estrogen receptor beta (Homo sapiens) (Q92731 whole entry, looked up): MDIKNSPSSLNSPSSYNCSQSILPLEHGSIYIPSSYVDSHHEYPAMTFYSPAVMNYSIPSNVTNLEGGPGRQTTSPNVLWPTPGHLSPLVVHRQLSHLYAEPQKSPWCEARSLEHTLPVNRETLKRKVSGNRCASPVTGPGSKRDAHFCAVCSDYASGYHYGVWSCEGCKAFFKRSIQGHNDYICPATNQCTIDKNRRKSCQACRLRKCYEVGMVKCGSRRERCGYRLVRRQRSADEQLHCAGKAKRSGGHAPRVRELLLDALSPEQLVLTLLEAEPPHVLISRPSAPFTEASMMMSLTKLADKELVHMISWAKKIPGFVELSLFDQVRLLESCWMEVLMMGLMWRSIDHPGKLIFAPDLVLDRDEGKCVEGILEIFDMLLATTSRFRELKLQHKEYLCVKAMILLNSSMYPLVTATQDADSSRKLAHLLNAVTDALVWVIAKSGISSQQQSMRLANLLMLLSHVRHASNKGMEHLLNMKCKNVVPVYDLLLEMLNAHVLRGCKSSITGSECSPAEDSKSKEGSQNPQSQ
# Outline: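 ER-beta-UAS-bla HEK293T cells in medium with 2% charcoal-stripped FBS were exposed to compounds for 16 h at 37C. Beta-lactamase reporter activity was read as fluorescence after 2 h with LiveBLAzer B/G FRET substrate at room temperature.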
Compound,outcome [1],Potency [2],Potency [3],Potency [4],Potency [5],Potency [6],outcome [7],outcome [8],Potency [9],Potency [10],Potency [11],Potency [12],Potency [13],Potency [14],Potency [15],outcome [16],outcome [17],Potency [18],Potency [19]
CCOC(=O)/C=C\C(=O)OCC,inactive,inactive,inactive,inactive,inactive,inactive,inactive,inactive,inactive,inactive,inactive,inactive,inactive,inactive,inactive,inactive,inactive,–,–
CCCCCCCCCCC=CC1CC(=O)OC1=O (configuration not stated),inactive,inactive,inactive,inactive,inactive,–,inactive,inactive,inactive,inactive,inactive,inactive,inactive,inactive,inactive,inactive,–,–,–
COC(=O)Nc1nc2ccc(Sc3ccccc3)cc2[nH]1,inactive,1.93 µM (active) and 2.66 µM (active),inactive,inactive,inactive,–,inactive,inactive,inactive,inactive,–,inactive,–,inactive,inactive,inactive,inactive,–,–
O=C(O)c1cc(-c2ccccc2)nc2ccccc12,inactive,inactive,inactive,inactive,inactive,–,inactive,inactive,inactive,779 nM (active) and inactive,inactive,inactive,inactive,inactive,inactive,inactive,inactive,55.1 µM (active) and inactive,–
CC(C)(N=C=O)c1cccc(C(C)(C)N=C=O)c1,inactive,inactive,inactive,68 µM (active) and inactive,inactive,–,inactive,inactive,inactive,inactive,inactive,inactive,inactive,inactive,inactive,inactive,inactive,–,–
CC1COc2ccccc2N1C(=O)C(Cl)Cl (configuration not stated),inactive,15.3 µM (active),–,inactive,inactive,inactive,inactive,inactive,inactive,inactive,30.6 µM (active) and 24.3 µM (active),–,–,inactive,inactive,inactive,inactive,–,inactive
CCCCOCCO,inactive,inactive,inactive,inactive,inactive,inactive,inactive,inactive,inactive,inactive,inactive,inactive,inactive,inactive,inactive,inactive,inactive,–,–
CC[Si](OC(C)=O)(OC(C)=O)OC(C)=O,inactive,inactive,inactive,inactive,inactive,inactive,inactive,inactive,inactive,inactive,inactive,inactive,inactive,inactive,inactive,inactive,inactive,–,–
CC(C)Cc1ccccc1,inactive,inactive,inactive,inactive,inactive,inactive,inactive,inactive,inactive,inactive,inactive,inactive,inactive,inactive,inactive,inactive,inactive,–,–
O=C1N=C(O)CN1/N=C/c1ccc(-c2ccc([N+](=O)[O-])cc2)o1,inactive,inactive,30.6 µM (active) and 23.7 µM (active),inactive,inactive,–,inactive,–,27.3 µM (active) and 26.6 µM (active),inactive,inactive,inactive,inactive,inactive,inactive,–,–,–,–
c1ccc2[nH]cnc2c1,inactive,inactive,inactive,inactive,–,–,–,–,inactive,inactive,inactive,–,inactive,inactive,inactive,inactive,inactive,–,–
C=C1CC[C@H](O)CC1=C/C=C1\CCC[C@]2(C)[C@@H]([C@H](C)/C=C/[C@H](C)C(C)C)CC[C@@H]12,inactive,4.81 µM (active) and 17.2 µM (active),inactive,24.1 µM (active) and 30.6 µM (active),–,–,inactive,inactive,–,inactive,–,inactive,inactive,inactive,inactive,inactive,–,–,inactive
CCOC(=O)C1OC1c1ccccc1 (configuration not stated),inactive,inactive,inactive,–,inactive,–,–,–,inactive,inactive,inactive,inactive,inactive,inactive,inactive,inactive,inactive,–,–
O=S(=O)(Oc1ccc(Cl)cc1Cl)c1ccccc1,inactive,inactive,inactive,inactive,inactive,inactive,inactive,inactive,inactive,inactive,8.78 µM (active) and 12.2 µM (active),inactive,inactive,inactive,inactive,inactive,–,–,–
